Compounds with a hit are over-represented: about 2.6% of the library has one in this group of screens.
Shn3 inh set2: reduction of Shn3 3'UTR firefly luciferase signal, primary screen, Schnurri-3 inhibitor project, cell-based, Clone20 osteoblasts, set 2; Clone20 osteoblast Shn3 3'UTR firefly luciferase, 24 h; inhibition, % at 12.5 µM; actives 0.52% (n = 360,000); AID 588674, 2011;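 active = mean inhibition of at least 75% with every replicate also reaching 75%; inconclusive = mean inhibition at least 75% but some replicate below; inactive = mean inhibition below 75%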;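 note: 0% = median of neutral control wells and 100% = pilot-screen positive control compound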
Peg3 prom inh: Peg3 promoter-driven luciferase inhibitors, primary screen, cell-based, HeLa, luciferase luminescence | HeLa PEG-Prom luciferase reporter, overnight | inhibition, % at 20 µM | actives 1.7% (n = 360,000);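 active = inhibition of at least 50% at 20 µM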
KKLEB cytotox: cytotoxicity in KKLEB CF airway cells, primary screen, cytotoxicity control for CF NF-kB inhibitor project, cell-based, uHTS, fluorescence assay plates; KKLEB CF airway cells viability, ATPlite luminescence, overnight; stronger effect = lower value; cells stimulated with P. aeruginosa culture filtrate; activity change (cytotoxicity), % at 5 µM; actives 0.36% (n = 360,000); AID 602141, 2011;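 active = corrected activity change at or below -50% at 5 µM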
CF NFkB inh: inhibitors of PAF-induced NF-kB signaling, primary screen, cell-based, GFP fluorescence, uHTS. KKLEB NF-kB-GFP reporter, GFP fluorescence overnight. inhibition, % at 5 µM. actives 0.86% (n = 360,000). AID 588850, 2011;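 active = at least 50% inhibition at 5 µM, scaled per plate between neutral and stimulator controls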;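 note: PAF is a Pseudomonas aeruginosa culture filtrate used as stimulus; plate controls were PAF-stimulated DMSO wells for no effect and unstimulated DMSO wells for full effect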
HIF-2a block: HIF-2a reporter inhibitors, primary screen, luminescence, 786-0 RCC cells. inhibition, % at 18.8 µM. actives 0.72% (n = 360,000). 786-0 RCC cells HIF-2a reporter, luciferase luminescence, overnight. AID 624352, 2012;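 active = inhibition of the luminescence signal of 40% or more relative to plate controls, in a single-dose primary screen at 18.75 µM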
Starred values were filed as active, the others as inactive; ? = inconclusive; . = no result given.

SMILES	Shn3 inh set2	Peg3 prom inh	KKLEB cytotox	CF NFkB inh	HIF-2a block
Cc1sc2ncnc(N/N=C/c3ccccc3O)c2c1C	86*	-31	-10	-12	-177
O=C(Cn1nnc(-c2ccc(F)cc2)n1)N1CCCCC1	-7	-17	2	24	-15
COc1ccc(-c2csc(NC(=O)c3c(OC)cccc3OC)n2)cc1	6	2	-4	-4	-9
COc1ccc(O)c(C(=O)c2cnc3c(c2)c(C)nn3CCO)c1	8	-9	3	-1	-42
O=C(N/N=C/c1cccs1)c1ccccn1	-32	-142	15	-1	-84
CC1(C(=O)NCc2cccs2)Cc2c(-c3ccc(C(N)=O)cc3)ccnc2O1 (stereo not drawn)	-6	30	-9	21	23
COc1ccc2sc(-c3ccccc3OC)c(-c3ccc(OCCN(C)C)cc3)c2c1	20	89*	-28	14	-19
CCCCCCCCCn1c2c(c(=N)c3c1CCC3)CCCC2	92*	104*	-56*	46	27
Cc1cc(C)cc(OCC(=O)Nc2cccc(-c3nnc(-c4ccco4)o3)c2)c1	0	58*	-10	-44	-102
COc1ccc(NC(=O)CCN2C(=O)c3ccccc3C2=O)c(OC)c1	-1	15	-1	21	13
CCOc1ccccc1N1CCN(C(=O)NCc2ccc(Cl)cc2)CC1	12	12	-8	25	-5
O=C(NC(CSCc1ccccc1)C(=O)N/N=C/c1ccc(O)cc1O)c1ccc([N+](=O)[O-])cc1 (stereo not drawn)	91*	51*	13	10	13
COc1ccccc1/C=C1\SC(=S)N(CCC(=O)N2CCN(C)CC2)C1=O	-42	7	0	-12	11
CS(=O)(=O)CCC(C(=O)Nc1ccc2c(c1)OCO2)N1Cc2ccccc2C1=O (stereo not drawn)	-34	-95	0	-16	-98
COc1ccc(-n2ncc3c(N4CCCCC4)ncnc32)cc1	82	81*	-82*	1	81*
COCc1c(C#N)c(NCCc2ccc(F)cc2)nc(C)c1[N+](=O)[O-]	19	19	0	-11	5
CCCCCCCCCCCCCCCC[n+]1cccc2ccccc21	92*	104*	-68*	66*	94*
O=C(CCN1C(=O)NC2(CCCC2)C1=O)Nc1ccc(-c2nc3ccccc3s2)cc1	22	101*	-20	-5	-113
COC(=O)/C(=C(/F)Sc1cc(C)c(O)c(C)c1)C(F)(F)F	-3	63*	1	-4	8
COc1ccc(CNC(=O)C(c2ccco2)N(Cc2cccs2)C(=O)Cc2cccs2)cc1 (stereo not drawn)	32	39	0	8	6
NC(CCc1ccccc1)c1csc(NC(=O)Nc2ccccc2Oc2ccccc2)n1 (stereo not drawn)	96*	118*	-18	4	-1
Nc1c(S(=O)(=O)c2ccccc2)c2nc3ccccc3nc2n1/N=C/c1cccc(O)c1	49	87*	21	-14	-15
N=c1n(CCCOc2ccc(Br)cc2)c2ccccc2n1CC(N)=O	.	60*	-11	0	7
O=C(CCc1nnc(-c2ccc(-c3ccccc3)cc2)o1)NCCc1ccccn1	14	-114	14	-20	40*
CCC(C)N(C(=O)CSc1nnc(C)n1C)C1CCS(=O)(=O)C1 (stereo not drawn)	-14	0	4	-7	4
SMILES	Shn3 inh set2	Peg3 prom inh	KKLEB cytotox	CF NFkB inh	HIF-2a block
CC(=O)c1ccc(NC2=C(N3CCOCC3)C(=O)c3ccccc3C2=O)cc1	-29	-18	8	-26	-34
CCN(CC)S(=O)(=O)c1ccc(C)c(NC(=O)CNc2cccc(S(=O)(=O)N3CCCC3)c2)c1	65	32	-8	-1	9
COC(=O)C1(Cc2cc(-c3ccccc3)no2)CCN(C(=O)OC(C)(C)C)CC1	-5	-123	1	18	-114
C=CCn1c(Oc2cc(C)ccc2C)nc2c1c(=O)n(C)c(=O)n2C	-9	-2	-14	27	19
NC(Cc1ccc(F)cc1)c1csc(Nc2cc(NCc3ccco3)ncn2)n1 (stereo not drawn)	0	70*	-21	23	14
CC(=O)Nc1cccc(NC(=O)CSc2ncc(C(=O)Nc3ccccc3)c(=O)n2C)c1	10	105*	3	26	1
COc1cc(C(=O)N/N=C(\C)c2ccccn2)cc(OC)c1OC	-3	58*	15	-1	-3
COC(=O)[C@@]12C[C@@H](CC(=O)NCCc3ccccc3OC)C(=O)N(Cc3ccccc3)C1=CCC(C)(C)C2	.	.	.	.	-36
Cc1ncc(CO)c2cc(S(=O)(=O)c3ccc(F)cc3)c(=O)oc12	-19	-1	-21	15	9
O=C(CCCN1C(=O)/C(=C/c2cccs2)SC1=S)NNC(=O)c1ccccc1O	43	34	3	-8	41*
CC(=O)C12OC(C)(C)OC1CC1C3CCC4=CC(=O)C=CC4(C)C3(F)C(O)CC12C (stereo not drawn)	0	-10	12	79*	25
CCCNCC1C(Oc2ccc(Cl)cc2Cl)C(=O)N1c1cccc(C)c1C (stereo not drawn)	28	62*	-13	20	6
CC(C)(C)C1CCc2sc(-c3nnc(CCl)o3)cc2C1 (stereo not drawn)	-27	-6	-8	-3	-61
COc1cc(/C=N/NC(=O)CCN2CCCCC2)ccc1O	-15	4	-3	-10	6
COc1cc(NC(=O)C2=C(N3CCOCC3)/C(=C\c3ccc(Cl)cc3Cl)CC2)cc(OC)c1OC	22	24	-65*	50	19
COc1cc(CNc2ncnc3c2[nH]c2ccc(C)cc23)cc(OC)c1	-9	24	-13	29	23
O=C(CCCN1C(=O)/C(=C\c2cccs2)SC1=S)Nc1ccc(O)cc1C(=O)O	12	53*	6	16	32
Cc1cccc(NC(=O)C2CCN(S(=O)(=O)c3cccc4nsnc34)CC2)n1	-2	15	-1	-7	16
CCc1ccc2c(c1)/C(=N/N(C)C(=S)NC)C(=O)N2	-1	-6	2	-11	-18
O=C(CCC(=O)Nc1ccc(Cl)cc1Cl)N/N=C/c1ccc([N+](=O)[O-])o1	26	57*	8	-14	-28
CCOc1ccc(NC2=C(OC)C(=O)c3ccccc3C2=O)cc1	-28	-110	0	32	-144
CCCCNC(=O)c1nc(-c2cc3ccccc3[nH]2)oc1-c1ccccc1	.	.	.	.	13
O=c1[nH]c(C2CCN(S(=O)(=O)c3cccc(C(F)(F)F)c3)CC2)nc2c1nnn2Cc1cccc(F)c1	4	51*	-13	15	22
c1ccc2cc(CSCc3nc4ccccc4[nH]3)ccc2c1	10	-21	8	-3	-39

Screening results as filed in PubChem.
